# Compound activity (PubChem)
# Hits are enriched below; roughly 3.5% of the tested compounds scored in any of these assays.
# MITF inh: MITF inhibitors, primary screen, biochemical, AlphaScreen, human. Microphthalmia-associated transcription factor (Homo sapiens), O75030. AlphaScreen MITF homodimerization, bead proximity signal. inhibition, % at 2.6 µM. 650,000 compounds, 0.91% hits. AID 1259374, 2018; in the data active means inhibition above about 50%;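 further: 0% = vehicle wells with protein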
# Target sequence (O75030 whole entry, looked up): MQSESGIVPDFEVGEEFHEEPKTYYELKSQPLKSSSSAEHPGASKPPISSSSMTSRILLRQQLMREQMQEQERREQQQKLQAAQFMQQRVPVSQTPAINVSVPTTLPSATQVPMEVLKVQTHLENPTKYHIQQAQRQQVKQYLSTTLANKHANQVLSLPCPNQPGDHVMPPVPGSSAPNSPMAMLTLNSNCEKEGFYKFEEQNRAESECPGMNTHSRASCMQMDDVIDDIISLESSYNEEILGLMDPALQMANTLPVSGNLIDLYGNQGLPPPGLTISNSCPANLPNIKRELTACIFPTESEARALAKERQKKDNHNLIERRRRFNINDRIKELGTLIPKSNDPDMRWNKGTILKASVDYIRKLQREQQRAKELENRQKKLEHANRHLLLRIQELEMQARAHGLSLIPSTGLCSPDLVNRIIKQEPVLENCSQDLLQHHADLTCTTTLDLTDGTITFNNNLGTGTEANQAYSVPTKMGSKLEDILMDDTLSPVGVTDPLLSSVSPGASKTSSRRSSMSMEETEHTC
# TEAD-YAP inh: TEAD-YAP interaction inhibition, primary screen, TEAD-YAP interaction inhibitor project, luminescence, HEK-TIYL cells; AID 1259422, 2018; 640,000 compounds, 1.4% hits; inhibition, % at 9.12 µM; TEAD-Gal4/YAP UAS-luciferase luminescence; in the data active means inhibition above about 32%;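 further: 0% = median of test compound wells and 100% = reference inhibitor wells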
# GPR151 activ: activators of human GPR151, primary screen, cell-based, PathHunter beta-arrestin, luminescence | G-protein coupled receptor 151 (Homo sapiens), Q8TDV0 | PathHunter beta-arrestin GPR151 cells | activation, % at 11.2 µM | 650,000 compounds, 1% hits; in the data active means activation above about 4.9%;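 further: 0% = median of compound wells and 100% = cells with positive control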
# FBW7 activator: FBW7 E3 ligase activators, primary screen, biochemical, AlphaScreen, human; AlphaScreen FBW7–phospho-cyclin E peptide binding, activator screen; AID 1259310, 2017; normalized activity (activation), % at 26.1 µM; 650,000 compounds, 0.13% hits; in the data active means normalized activity above about 1.9%;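 further: purified mutant Fbw7 with reduced substrate affinity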
# GPR151 confirm: GPR151 activators, triplicate retest, confirmation, cell-based, PathHunter beta-arrestin, luminescence; shares compounds with GPR151 activ; GPR151 PathHunter beta-arrestin cells, 90 min; % of EA-reagent control over plate median; activation, % at 11.2 µM; 6,700 tested, under 10 active; AID 1508609, 2020;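 active means mean percent activation across replicates above the confirmation screen cutoff of 4.91%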
# GPR119 ag: GPR119 activators in beta-arrestin cells, counter-screen for GPR151 activator project, cell-based, PathHunter beta-arrestin, luminescence, triplicate. 6,700 compounds, 0.3% hits. shares compounds with GPR151 activ. 90 min; 0 = compound-well median, 100 = enzyme-acceptor control. activation, % at 11.2 µM. AID 1508611, 2020;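 active means mean percent activation in the counterscreen above 29.09%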;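 further: counterscreen on off-target GPR119 to flag nonselective hits from the GPR151 activator screen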
# Active calls of the source: *; nt = no result shown; ! = not confirmed by another sample.
SMILES,MITF inh,TEAD-YAP inh,GPR151 activ,FBW7 activator,GPR151 confirm,GPR119 ag
O=C(O)C1C2CC3CC(C2)CC1(n1ncc(Nc2ccccc2O)c(Cl)c1=O)C3 (centres undefined),9.1,6.0,-0.6,-0.1,nt,nt
COc1ccc(CN2CCN(C)C(CCO)C2)c(OC)c1OC (centres undefined),4.4,4.0,-0.6,-0.1,nt,nt
CCCN(CCC)[C@@H]1CCc2c(F)ccc(O)c2C1,11.5,5.9,8.5*!,0.0,-0.5,-7.3
O=C1CC(=O)N(c2ccc(Br)cc2)C(=O)N1,-0.5,-4.5,-1.4,-0.1,nt,nt
CCN1CCN(Cc2cccc(Cl)c2Cl)CC1,50.5,0.8,-0.4,-0.6,nt,nt
C[C@H]1CC[C@@H]2[C@@H](C)[C@H]3[C@H](CC4[C@@H]5CC=C6CC(O[C@@H]7O[C@H](CO)C(O[C@@H]8O[C@@H](C)[C@H](O)[C@@H](O)[C@H]8O)[C@H](O)[C@H]7O[C@@H]7O[C@@H](C)[C@H](O)[C@@H](O)[C@H]7O)CC[C@]6(C)[C@H]5CC[C@@]43C)N2C1 (some centres undefined),11.0,-11.9,7.2*,0.0,2.8,17.7
COc1ccc(OC)c(CN2CCN(Cc3ccccc3)CC2)c1,5.7,-4.7,0.0,0.1,nt,nt
Nc1ncnc2c1ccn2[C@@H]1O[C@H](CO)[C@@H](O)[C@H]1O,10.3,100.3*,7.1*,0.0,5.9*,3.6
CC[n+]1c(/C=C/c2ccc(N(C)C)cc2)ccn1-c1ccccc1,15.9,-4.4,1.4,0.2,nt,nt
CC(=O)NC1(c2ccccc2)CC(C)N(C)CC1C (centres undefined),-27.5,6.8,5.0*,-0.1,-0.3,6.9
COc1ccccc1NC(=O)c1ccc(NC(=O)CN2CC=C(c3ccccc3)CC2)cc1,6.9,-2.6,1.5,0.2,nt,nt
COc1ccc(O)c(CN2CCN(Cc3cccc(Cl)c3)CC2)c1,5.4,-5.2,0.5,-0.2,nt,nt
COc1ccc(-n2c(/C=C\c3cccc(Br)c3)nc3ccccc3c2=O)c(OC)c1,4.5,-1.3,0.3,-0.1,nt,nt
COc1ccc(CCN(C)Cc2cc(OC)c(OC)cc2[N+](=O)[O-])cc1OC,-13.8,13.3,8.4*,0.0,-0.3,1.3
CCN1CCN(Cc2ccc(Cl)cc2)CC1,11.3,-0.6,0.3,0.0,nt,nt
CCOC(=O)C1C2NC(=S)N(Cc3ccc(OC)cc3)C1(C)Oc1ccccc12 (centres undefined),21.3,-24.3,-2.3,-0.3,nt,nt
CCCCOC(=O)C1=C(N)OC(C)=C(C(=O)OCCOC)C12C(=O)Nc1ccccc12 (centres undefined),1.1,6.5,5.3*,0.0,0.3,2.3
C[C@@H]1O[C@H](C[N+](C)(C)C)C[C@H]1O,-0.6,4.7,5.9*!,-0.1,0.4,6.3
CC(=O)c1ccc(OCC(=O)N2CCCC(N(C)CCc3ccccc3)C2)cc1 (centres undefined),18.7,-2.0,5.0*,0.1,1.2,5.1
CCOC(=O)C1=C(N)OC(C)=C(C(=O)OCCOC)C12C(=O)Nc1ccccc12 (centres undefined),14.2,-6.5,1.0,0.1,nt,nt
CCOc1cccc(CNC2CN3CCC2CC3)c1 (centres undefined),-5.8,3.8,6.9*,0.0,0.5,4.6
CCOC(=O)C1(C#N)C2C=CC(C2)C1c1ccc(N(C)C)cc1Br (centres undefined),3.8,-9.9,0.0,-0.2,nt,nt
CCOC(=O)c1cccc(NC(=O)CCc2nc(C3=CCN(C)CC3)no2)c1,8.6,11.6,2.3,1.3,nt,nt
N=C1c2ccccc2CN1CC(F)(F)F,1.6,6.5,0.6,0.2,nt,nt
CN1CCC(N(C)c2nc(-c3cccs3)nc3ccccc23)CC1,10.4,31.4,-0.6,0.4,nt,nt
SMILES,MITF inh,TEAD-YAP inh,GPR151 activ,FBW7 activator,GPR151 confirm,GPR119 ag
COc1ccc(C(=O)O)cc1OC,-16.6,-7.8,5.7*,-0.1,-0.1,5.9
C=C(C)[C@@H]1C2C(=O)O[C@H]1[C@H]1OC(=O)[C@@]34OC3C[C@]2(O)[C@@]14C (some centres undefined),18.3,4.8,7.9*!,0.3,0.0,-10.4
O=C1Nc2ccc(Cl)cc2C(c2ccccc2Cl)=NC1O (centres undefined),5.8,-18.5,6.8*,-0.1,1.0,-4.6
N#Cc1ccc(NC(=O)CN2c3cccc4cccc(c34)S2(=O)=O)cc1Cl,19.0,17.0,5.2*,1.3,0.7,-2.9
CN1C(=O)NC(=O)/C(=C/c2ccc(-c3ccccc3[N+](=O)[O-])o2)C1=O,0.9,4.0,5.0*,-0.1,-1.3,-14.3
COc1cccc(CN2CCN(C(C)C)CC2)c1,46.2,4.2,0.9,-0.1,nt,nt
Fc1ccccc1CCNCc1cccnc1,19.8,2.1,0.2,-0.8,nt,nt
COc1cc(/C=C/[N+](=O)[O-])cc(I)c1O,18.0,1.6,-1.4,-0.1,nt,nt
O=C1NC(=O)N(Cc2ccc(F)cc2)C(=O)/C1=C\c1ccc(O)cc1,2.9,-5.5,-0.6,-1.0,nt,nt
C=CCOc1ccccc1/C=C/[N+](=O)[O-],-5.0,-1.0,7.3*,0.1,0.1,6.0
N#CCC(=O)NN1Cc2ccccc2C1=N,-3.8,1.2,6.8*,0.0,-0.3,7.9
OC1/C(=C/c2cccc(OCc3ccccc3)c2)N2CCC1CC2 (centres undefined),4.7,-37.0,5.9*,0.1,-0.1,3.6
O=C1CC(c2cnc[nH]2)C2(CCCCC2)O1 (centres undefined),2.1,-6.5,7.9*,0.2,-0.7,-4.8
O=[N+]([O-])/C=C/c1ccccc1OCc1ccc(F)cc1,13.4,-8.0,-1.5,1.0,nt,nt
CCCCCCCCCCCCCCCC[n+]1ccccc1,-6.8,60.0*,5.0*,0.3,1.5,13.0
C[C@H]1C/C=C/[C@H]2[C@@H]3O[C@]3(C)[C@@H](C)[C@H]3[C@H](Cc4ccccc4)NC(=O)[C@]32OC(=O)O/C=C/[C@](C)(O)C1=O,12.1,-1.6,11.1*,0.1,0.1,-4.8
Cc1ccc(-n2c(/C=C/c3cccc(F)c3)nc3ccccc3c2=O)cc1C,6.5,-0.4,-1.6,-0.1,nt,nt
CCN1CCN(Cc2cc(Br)cc(OC)c2O)CC1,30.9,-1.6,6.6*,0.1,0.1,-0.9
CC(=O)N1CCC2(CC1)OCc1cc(-c3cccc4cccnc34)ccc1O2,-6.8,-1.8,0.4,0.1,nt,nt
Cc1ccccc1NC(=O)C1C(C)(C)C1(C)C,0.0,5.7,9.3*,0.0,0.3,7.4
COc1ccc(CN2CCN(C(=O)COc3ccccc3)CC2)cc1OC,44.1,3.9,-0.4,-0.3,nt,nt
COc1ccc(C(=O)C2CCCN(C)C2)c(OC)c1 (centres undefined),35.1,2.7,5.0*,0.0,0.0,-9.6
CC(Cc1cccnc1)NCc1c(C(=O)N2CCCCCCC2)nc2ccc(Cl)cn12 (centres undefined),-5.3,-9.6,5.0*,0.0,0.0,-1.8
CCNC(=O)c1c(CC2CCCC2)n(Cc2cccnc2)c(C)cc1=O,-23.8,-10.7,0.0,0.0,nt,nt
COc1ccccc1N1CCN(Cc2ccc([N+](=O)[O-])cc2)CC1,37.3,7.5,5.5*,-0.1,-0.9,8.1
COc1cccc(OC)c1C1=NCC(=O)Nc2c1oc1ccc(Br)cc21,5.4,58.3*,5.7*,0.0,-0.5,-3.8
